D2 PAM-1 – positive allosteric modulators of human D2 dopamine receptor; 0.34% of 340,000 active; HEK293 T-REx D2, calcium flux, EC20 dopamine potentiation; AID 485347; potentiation, % at 10 µM;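 active = potentiation over 3 SD above the plate norm, cut at about 30% in these data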
Target sequence (P14416 whole entry, looked up): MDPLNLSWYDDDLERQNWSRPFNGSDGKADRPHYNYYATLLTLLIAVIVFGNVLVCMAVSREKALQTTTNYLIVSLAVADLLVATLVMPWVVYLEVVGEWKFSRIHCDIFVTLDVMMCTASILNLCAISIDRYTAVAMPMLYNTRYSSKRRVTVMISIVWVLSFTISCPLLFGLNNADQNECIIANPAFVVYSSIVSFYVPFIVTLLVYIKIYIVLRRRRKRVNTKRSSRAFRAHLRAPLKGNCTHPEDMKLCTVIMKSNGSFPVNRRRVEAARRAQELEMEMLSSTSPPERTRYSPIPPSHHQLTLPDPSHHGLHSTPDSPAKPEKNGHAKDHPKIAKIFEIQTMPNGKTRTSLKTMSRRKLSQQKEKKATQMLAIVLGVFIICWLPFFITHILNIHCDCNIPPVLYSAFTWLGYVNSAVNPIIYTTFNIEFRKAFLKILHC
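Tetracycline-induced HEK293 T-REx cells force-coupled to calcium signalling expressed D2; compounds were pin-added after a 10 s baseline, read kinetically 180 s, then an EC20 dopamine challenge followed with a further 180 s calcium read.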
D2 ag-1 – agonists of human D2 dopamine receptor (beta-arrestin). DiscoveRx PathHunter D2 beta-arrestin, luminescence, 90 min; 100% = 57 uM dopamine signal. activation, % (no concentration beside the values). 0.084% of 360,000 active. AID 624465; in the data active = activation above about 40%; inconclusive = between about 15% and that limit
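Agonist mode: compounds alone added to overnight-plated D2 PathHunter cells for 90 min at 37 C, with 57 uM final dopamine (EC100) defining full response. Beta-arrestin recruitment detected by chemiluminescent reagent, read after 1 h at ambient temperature.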
D2 ag-2 – D2 dopamine receptor (human) agonism; HEK293 T-REx D2 cells, calcium flux agonist mode; activation, % at 2 µM; 0.53% of 340,000 active; AID 485358;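 active = activation over 3 SD above normal in the single-dose calcium agonist read, cut at about 30% in these data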
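Calcium-flux readout, 1 cycle/sec over 180 s following compound pin transfer, in inducible HEK293 Trex D2 cells (force-coupled); dopamine controls included. Positive calcium responses during this window marked compounds as potential agonists.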
D2 antagonist – antagonizes the human D2 dopamine receptor; P14416; 2% of 340,000 active; inhibition, % at 10 µM; AID 485344; HEK293 TREx D2 cells, calcium flux, dopamine EC80; in the data active = inhibition above about 30%; inactive = below that, where a call was filed
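Calcium flux kinetic readout in an inducible HEK293 TREx D2 line plated overnight at 30 C. After 180 s compound exposure, an EC80 dopamine challenge follows with another 180 s kinetic read to detect antagonism.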
D2 PAM-2 – human D2 receptor positive allosteric modulation; P14416; DiscoveRx D2 beta-arrestin cells, luminescence, 90 min; 100% = 57 uM dopamine signal; potentiation, % (concentration not given with the values); 0.23% of 360,000 active; in the data active = potentiation above about 50%; inconclusive = mostly about 30% to 49%
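PathHunter D2 cells, attached overnight at 37 deg C, received compound in DMSO plus dopamine at EC20 (50 nM final) for 90 min at 37 deg C. Beta-arrestin recruitment was read as luminescence after 1 h with detection reagent at ambient temperature.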
Numbers stand for hits; n = inactive; u = inconclusive; x = no result given. The list is not random: actives were taken first. Their share in the collection is about 2.4%.

SMILES	D2 PAM-1	D2 ag-1	D2 ag-2	D2 antagonist	D2 PAM-2
COc1cc(C(=O)NCc2nc3cccnc3n2Cc2ccc(C)cc2)cc(OC)c1OC	n	x	n	x	x
CCOC(=O)c1c(C)nn(-c2ccc(NC(=O)/C=C/C(=O)O)cc2)c1C	n	n	n	n	n
NC(=O)c1ccc(C(=O)c2ccc([N+](=O)[O-])cc2)cc1	n	n	n	n	61.6
CCc1ccc(C(=O)NN(C(=O)c2ccc(CC)cc2)C(C)(C)C)cc1	n	n	n	n	n
CN(C)c1ccc(NC(=O)Cn2cc(S(=O)(=O)Cc3ccccc3Cl)c3ccccc32)cc1	n	x	n	x	x
CCOc1ccc(OCC)c(NC(=O)Nc2ccc3c(c2)N(C)C(=O)CS3)c1	n	n	n	64	n
CC(C)=CCN1CCN(Cc2c[nH]c3ccccc23)CC1CCO (stereo unspecified)	n	n	n	47	n
CC(C)(C)CC(=O)Nc1cc2c3c(c1)CCC(=O)N3CCC2	n	n	n	35	n
N=C1/C(=C/c2cccn2Cc2ccc(F)cc2)C(=O)N=C2SC=CN12	n	n	n	n	n
O=C(Nc1ccccc1C(=O)O)c1cccc(NC(=O)c2ccco2)c1	x	n	x	x	n
O=C(/C=C/c1ccccc1Cl)Nc1ccccc1	n	n	n	n	n
CCCCNCCOCCOc1ccccc1-c1ccccc1	n	n	n	76	n
O=C(N/N=C/c1ccsc1)C1CC1	39.6	n	n	n	n
CCOc1ccccc1NC(=O)CSc1nnc2c(CC)c(C)nc(N)n12	x	n	n	35	n
CC(C)(C)c1ccc(C(=O)NCCCNC(=O)c2ccco2)cc1	n	n	n	n	n
O=C(Nc1ccc(O)cc1C(=O)O)c1ccc(NC(=O)c2ccco2)cc1	n	n	n	46	n
O=C(Nc1ccc(Br)cc1)c1ccc2ncsc2c1	n	n	n	36.2	n
CC1CN(C)C(C)CC1OC(=O)C(c1ccccc1)c1ccccc1 (stereo unspecified)	x	n	x	x	n
Cn1c(=O)c2sccc2n2c(CCCC(=O)Nc3ccc(F)cc3F)nnc12	32	n	n	n	n
CCN(CC)CCn1c2ccccc2c2nc3ccccc3nc21	n	n	n	n	n
CCNc1nc(NC(C)(C)C)nc(N(C#N)CC)n1	30.7	n	n	n	n
O=C(CSc1nnc(-c2ccco2)n1CC1CCCO1)N1CCCCC1 (stereo unspecified)	n	n	n	n	n
CCOc1ccc(NC(=O)c2cnc3sc(N4CCOCC4)nn3c2=O)cc1	n	x	n	x	x
CCN(CC)Cc1nc2c(c(=O)[nH]1)C1(CCCCC1)Cc1ccccc1-2	n	n	n	n	n
C=CCN1C(c2ccc(OCC)cc2)=CS/C1=C(\C#N)c1nnc2n1CCCCC2	45.3	n	n	n	n
SMILES	D2 PAM-1	D2 ag-1	D2 ag-2	D2 antagonist	D2 PAM-2
Cn1c(=O)n(CCCOc2ccc(Br)cc2)c2ccccc21	n	n	n	32.4	n
CC(C)OCc1cc(CN2CCN(c3ccccc3)CC2)c(O)c2ncccc12	n	x	n	x	x
COc1cc(C)c(C)cc1S(=O)(=O)Nc1cccc(-c2ccc(N3CCOCC3)nn2)c1	n	x	n	x	x
COc1ccc(-c2csc(C)n2)cc1Br	n	n	n	36.4	n
O=C1COc2ccc(C(=O)COC(=O)c3ccccc3[N+](=O)[O-])cc2N1	n	n	x	x	n
N#Cc1c(SCc2ccccc2)sc(C(=O)c2ccccc2)c1N	n	n	n	65	n
COc1cccc(Cn2cnc3c(N)c(C)c(C)cc32)c1	n	n	n	n	n
Oc1cc2c(cc1CN1CCc3ccccc3C1)OCO2	n	n	n	33	n
COc1ccc(Cl)cc1NC(=O)C(C)N1CCN(C/C=C/c2ccccc2)CC1 (stereo unspecified)	n	n	n	n	n
CCOc1ccc(CCNC(=O)c2sc3nc4n(c(=O)c3c2C)CCCC4)cc1OCC	n	x	n	x	x
O=C(COC(=O)/C=C/c1cccs1)Nc1ccc(F)cc1	n	n	n	n	n
NCCC(=O)N1c2ccccc2Sc2ccc(Cl)cc21	n	n	42	48	n
CCOc1ccc(CCNC(=O)c2sc3nc4n(c(=O)c3c2C)CCC4)cc1OCC	n	n	n	30	n
CCOc1ccc(-n2nc(CO)c(C(=O)NCc3ccccn3)n2)cc1	n	x	n	x	x
CC(C)(C)OC(=O)N1CCC[C@H]1C(=O)Nc1ccc(C#N)cc1	n	n	n	62.7	n
CCOC(=O)C1CCCN(S(=O)(=O)c2ccc3[nH]c(=O)ccc3c2)C1 (stereo unspecified)	n	x	n	x	x
COc1ccc(C2=NS(=O)(=O)N(C)C(C(=O)Nc3ccc4c(c3)OCO4)=C2)cc1	n	n	n	64	n
COc1ccc(F)c(CN2CCN(CCc3ccccc3)C(CCO)C2)c1 (stereo unspecified)	n	n	n	n	n
CN1CCN(CCCC(=O)c2ccc(F)cc2)CC1	n	n	n	n	n
CCOc1cc(-c2noc(N)c2C#N)cc(OCC)c1OCC	n	40.8	n	n	130.3
Cc1ccc(NC(=O)C2CCN(S(=O)(=O)c3ccc4c(c3)NC(=O)C(C)S4)CC2)cc1C (stereo unspecified)	n	n	n	58	n
COc1ccc(C(=O)NCC(=O)N2CC=C(c3ccccc3)CC2)cc1OC	n	n	n	n	n
Cc1nc2ccccc2c2oc(C(=O)N3CC(C)CC(C)C3)cc12 (stereo unspecified)	31	n	n	n	n
O=C(N/N=C/c1ccc(Br)s1)c1c[nH]c2ccccc12	n	n	n	34	n
COc1ccccc1NS(=O)(=O)c1cccc(C(=O)NCC(c2ccco2)N2CCCC2)c1 (stereo unspecified)	n	n	n	62.6	n
SMILES	D2 PAM-1	D2 ag-1	D2 ag-2	D2 antagonist	D2 PAM-2
CCN(CC(=O)Nc1c(F)cccc1F)C(=O)Cc1sc(C)nc1-c1ccc(F)cc1	n	n	n	n	n
COCCn1c(SCC(=O)Nc2cc(C)on2)nc2cc(Cl)ccc2c1=O	72.0	n	n	n	n
CCOc1ccccc1NC(=O)Cn1cc(C(=O)c2ccc(Cl)cc2)c(=O)c2ccc(C)nc21	n	x	n	x	x
CCOc1ccc(CNC(=O)c2cnc3sc(N4CCOCC4)nn3c2=O)cc1OC	n	x	n	x	x
CCOc1cc(C(=O)O/N=C(\N)c2ccccn2)cc(OCC)c1OCC	n	u	n	n	72
CCOc1ccc(Cl)cc1S(=O)(=O)n1cnc2ccccc21	n	n	n	n	n
S=c1[nH]c(-c2ccccc2)cn1/N=C/c1cccc2ccccc12	n	n	n	33.0	n

Screening data (PubChem)
